Screening data deposited in PubChem BioAssay by Center for Chemical Genomics, University of Michigan.
Many of the other results were omitted from the sample, so hits are more common in it than they were.
Dicer processing = inhibitors of human Dicer processing of pre-microRNA | Q9UPY3 | cat-ELCCA pre-miR-21 Dicer processing, chemiluminescence; hits give high values | z-score at 25 µM | hit rate 6% among 47,000 | AID 1347074; in the data active = z-score above about 3, passing the limit was not always enough;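 also: higher signal means more uncleaved substrate so more Dicer inhibition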
Each line names hits and unclear results; the compound was inactive in the other large screens.

Nc1nonc1-c1nc2ccccc2n1Cc1ccc(Cl)cc1	none
CCOC(=O)Cn1cc(Br)c(=O)[nH]c1=O	none
CCOC(=O)N1CCN(C(=O)CSc2ncccn2)CC1	none
CC(C)NC(=O)N1CCc2sccc2C1c1ccc(Cl)cc1 (stereo unspecified)	none
COc1ccc(N=Nc2c(O)ccc3ccccc23)cc1	Dicer processing 3.4
Cc1ccc(O)c(-c2cc(C(F)(F)F)[nH]n2)c1	Dicer processing 4.1
C=C(C)Cc1c(COC)nc(SCC2CC2)[nH]c1=O	none
CC(C)(C)c1ccc(N2C(=O)CC(C/C=C/c3ccccc3)C2=O)cc1 (stereo unspecified)	Dicer processing 4.7
CC(C)c1ccc(N(CCc2ccccn2)S(=O)(=O)c2ccc(Cl)cc2)cc1	none
COc1ccccc1Nc1nc(N)nc(CN2CCCCC2)n1	Dicer processing 5.3
CC(C)c1ccc(/C=C2\Sc3ccccc3NC2=O)cc1	none
S=C(N/N=C/c1cccc2ccccc12)Nc1c(Cl)cccc1Cl	none
CCOc1cc(C2Nc3c(C)cc(C)cc3-c3cc(C)nn32)ccc1O (stereo unspecified)	none
Clc1ccccc1CN1CCN(C2CCCCC2)CC1	none
CCCn1cnc2ccccc21	none
Cc1onc(-c2ccccc2)c1C(=O)Nc1ccccc1Oc1ccc(Cl)cc1Cl	none
O=c1[nH]c2sc(-c3ccccc3)cc2c(=O)n1-c1ccc(Cl)cc1	none
CCNC(=O)Nc1nc2ccccc2s1	Dicer processing 4.4
CC1(C)CC(=O)C2=C(C1)N=C1c3ccccc3C(=O)C1C2c1cccc(F)c1 (stereo unspecified)	none
O=C1c2cc([N+](=O)[O-])ccc2-c2ccc([N+](=O)[O-])cc21	Dicer processing 7.71
CCOC(=O)CSc1sc(C(=O)OCC)c(-c2ccc(Cl)cc2)c1C#N	none
Cc1[nH]c2ccccc2c1C(=O)CSc1nnc(C)n1-c1ccccc1	none
COc1ccccc1Nc1nc(-c2c(C)nc3ccccn23)cs1	none
O=C(O)CSc1ccccc1C(=O)O	none
Cc1cc(S(=O)(=O)/N=C/N(C)C)c(C)cc1Cl	none
CCc1sc(NC2=NS(=O)(=O)c3ccccc32)nc1-c1ccccc1	none
CC(C)COC(=O)Cn1nnc2sc3c(c2c1=O)CCC(C)C3 (stereo unspecified)	none
CC(C)Oc1cc(O)c2c(=O)c(-c3ccc(O)cc3)coc2c1	none
CCCCSc1nnc2[nH]c(=O)cc(N)n12	none
Nc1nc2c(ncn2COCCOC(=O)c2ccccc2)c(=O)[nH]1	none
COC(=O)c1c(C)oc2ccc(OC(C)C(=O)O)cc12 (stereo unspecified)	none
COc1cccc(C2Nc3ccc(C)cc3-c3cc(C)nn32)c1OC (stereo unspecified)	none
Cc1cc(C)c2oc(-c3ccc(N)cc3)nc2c1	none
NC(=O)C1CCN(C(=O)/C=C/C(=O)O)CC1	none
OC(CNC1CCN(Cc2ccccc2)CC1)C(F)(F)F (stereo unspecified)	none
CCOC(=O)c1c(C)noc1-c1ccco1	Dicer processing 7.7
CCCCN1Cc2c(n(CC(=O)c3ccccc3)c3cc(-c4ccccc4)nn3c2=O)C1=O	Dicer processing 3.1
Cc1cc(Cl)ccc1NC(=S)NN	Dicer processing 3.43
O=C(Nc1ccc(OC(F)(F)F)cc1)Nc1nc(-c2ccc(F)c(F)c2)cs1	none
Cc1nn2c(-c3cccc(NS(=O)(=O)c4ccc(Cl)cc4)c3)nnc2c2ccccc12	none
CCOC(=O)c1cnc(N2CCOCC2)nc1N	none
Cc1ccc(N2C(=O)C3ON(c4ccccc4)C(c4cccnc4)C3C2=O)cc1 (stereo unspecified)	none
Cn1nc(-c2ccc(Br)s2)c(Br)c1C(F)(F)F	Dicer processing 45
NC(=O)NC(=S)NC(=O)c1ccccc1Cl	none
S=c1[nH]nc(NCCc2ccc(Cl)cc2)s1	Dicer processing 3.32
O=C1NC(=S)/C(=C/c2ccccc2O)S1	none
COc1ccc(OCc2nc(C#N)c(N3CCN(c4ccccc4)CC3)o2)cc1	Dicer processing 3
CCOC(=O)Cn1c2ccccc2n2nc(C)c(=O)nc12	none
COc1ccc(-n2nc(C(=O)O)c(C)c(C#N)c2=O)cc1	none
COc1cccc(-n2c(N)c(C#N)c3nc4ccccc4nc32)c1	none
CCSC1=C(C#N)C(c2cccs2)C(C(=O)Nc2ccccc2)=C(C)N1 (stereo unspecified)	none
CCN(CC)c1ccc(Nc2nc(-c3c(C)nc4ncccn34)cs2)cc1	Dicer processing 4.1
Nc1ccc(C(=O)Nc2nc3cc(N)ccc3s2)cc1	none
CCN(CC)C(=S)Sc1nsc(SC(=S)N(CC)CC)c1C#N	none
Cc1ccc(-c2nnc3c4ccccc4c(C)nn23)cc1NC(=O)CSc1nc2ccccc2o1	none
CCOC(=O)c1sc(NC(C)=O)nc1C	Dicer processing 4.35
Clc1ccc(SC2CN(C(c3ccccc3)c3ccccc3)C2)cc1	none
O=C(c1cnn2c1NC(c1ccc(Br)cc1)CC2C(F)(F)F)N1CCCCC1 (stereo unspecified)	Dicer processing 3.31
Cn1ncc(Br)c1NC(=O)Nc1cccc2ccccc12	none
CCOC(=O)c1cc(C#N)c(Oc2cc(Cl)cc(Cl)c2)nc1C(F)(F)F	none
Cc1ccc(C(=O)/C=C/Nc2ccc(Cl)cc2)cc1	none
N#Cc1nc(COc2cccc(Cl)c2)oc1NCc1ccco1	none
COc1ccc(-c2coc3cc(OCc4ccc(Br)cc4)cc(O)c3c2=O)cc1OC	Dicer processing 3.9
O=C(c1cc2n(n1)C(C(F)(F)F)CC(c1ccc(Br)cc1)N2)N1CCCCC1 (stereo unspecified)	none
CCOC(=O)CSc1nc2sc3c(c2c(=O)n1-c1ccc(OC)cc1)CCC3	none
C#CCOC(=O)NC(=O)c1c(-c2c(Cl)cccc2Cl)noc1C	Dicer processing 3.2
Cc1nn(C)c(NC(=O)c2ccccc2)c1Br	none
Cn1cc(Br)c(NS(=O)(=O)c2ccccc2C(F)(F)F)n1	none
CCOC(=O)c1c(N)sc2c(OCc3ccccc3)c(Br)ccc12	none
CN(C)C(=S)Nc1cc(Cl)cc(Cl)c1	none
CSC(N)=Nc1ccccc1	none
Cc1ccc(C)n1CCN1CCN(C(=O)CSc2nc3ccccc3nc2N2CCOCC2)CC1	Dicer processing 3
COc1ccc(/C=C2\N=C(c3ccccc3)OC2=O)c(OC)c1	none
CC1(C)CC(=O)C2=C(C1)Nc1ccccc1NC2c1cccc(Oc2ccccc2)c1 (stereo unspecified)	none
CCN(CC)CCn1c(NCc2cc(OC)ccc2OC)nc2ccccc21	none
O=C(Nc1cc(C(F)(F)F)cc(C(F)(F)F)c1)Nc1c(Br)cc(Br)cc1-c1nn[nH]n1	none
COc1cccc(Nc2nc(N)nc(CN3CCc4ccccc4C3)n2)c1	none
O=c1c(Cc2ccccc2OCc2ccccc2)coc2ccccc12	none
COCCCN1C(=O)C(=O)/C(=C(\O)c2ccc(OC)cc2)C12C(=O)N(C)c1ccccc12 (stereo unspecified)	none
COc1ccc(Br)cc1CN1CCN(Cc2ccncc2)CC1	none
Cn1cc(Cl)c(/C=C(\C#N)S(=O)(=O)C(C)(C)C)n1	Dicer processing 4.2
COc1ccc(-c2nnc(SCc3cccc(Cl)c3)o2)c(OC)c1	none
Nc1ccc(N(c2ccccc2)c2ccc(N)cc2)cc1	none
COc1ccc(Cc2nc(-c3ccc(Cl)cc3)no2)cc1OC	none
O=C(Nc1ccc(F)cc1)Nc1nc2ccccc2s1	none
Cc1nc(N=Nc2ccc(C(=O)O)cc2)c(COP(=O)(O)O)c(C=O)c1O	none
CCc1cc2c(=O)c(-c3nc4ccccc4n3C)coc2c(CN(CC)CC)c1O	none
NC(=S)N/N=C\Cc1nnnn1-c1ccccc1	none
Cc1cc2n(n1)C(c1cccc(O)c1O)Nc1ccccc1-2 (stereo unspecified)	Dicer processing 21
Cc1cccc2[nH]c(-c3ccccc3)nc12	none
O=C(O)C1CCN(c2ccc(C(F)(F)F)cn2)CC1	none
COc1cccc(Cn2c3c(c4ccccc4c2=O)C(=O)c2ccccc2-3)c1	none
Cc1c(Cc2c(F)cccc2Cl)c(=O)oc2cc(O)ccc12	none
COc1ccc(O)c(C2=NN3C(C2)c2ccccc2OC3c2cccc(F)c2)c1 (stereo unspecified)	Dicer processing 5.23
